Results published in the supplement of paper PMC3545927.
The list shows a part of the results. No count for the full screen is at hand.

B1: FS-1464 (peptide)
chain: CALRDYIPRIAGNASASA
B2: FS-1257 (peptide)
chain: CARFHRACRLAGNASASA
B3: FS-1542 (peptide)
chain: CALRYRHKRLAGNASASA
B4: FS-1541 (peptide)
chain: CALRYRHKRIAGNASASA
B5: FS-110 (peptide)
chain: CAYPNRPDRPAGNASASA
B6: FS-77 (peptide)
chain: CAQGCRKDRGAGNASASA
B7: FS-1227 (peptide)
chain: CALKRRDRRMAGNASASA
B8: HC1614 (peptide)
chain: CAACLRKLGVAGNASASA
B9: FS-1437 (peptide)
chain: CAWGRRKARMAGNASASA
B10: FS-1664 (peptide)
chain: CAYCLRKRRMAGNASASA
B11: HC997 (peptide)
chain: CAYCLSTGCVAGNASASA
B12: FS-876 (peptide)
chain: CASWERPRRPAGNASASA
B13: FS-1171 (peptide)
chain: CATKKRPRRMAGNASASA
B14: FS-2390 (peptide)
chain: CAFERRSFETAGNASASA
B15: HC669 (peptide)
chain: CAGMVSKGWRAGNASASA
B16: HC629 (peptide)
chain: CAVIIKLGALAGNASASA
B17: HC2488 (peptide)
chain: CASWPCSAHLAGNASASA
B18: HC2297 (peptide)
chain: CADSEVVTSTAGNASASA
B19: HC726 (peptide)
chain: CAYLVTRHADAGNASASA
B20: FS-1036 (peptide)
chain: CAMLKRFARMAGNASASA
B21: FS-1302 (peptide)
chain: CAAKRRPRRMAGNASASA
B22: HC405 (peptide)
chain: CAYPPKPCGIAGNASASA
B23: HC36 (peptide)
chain: CAMEECTQHLAGNASASA
B24: HC1069 (peptide)
chain: CAAAQLAAPGAGNASASA
B25: HC1983 (peptide)
chain: CAAVCCSMSYAGNASASA
B26: FS-2191 (peptide)
chain: CARTRRYTLFAGNASASA
B27: FS-2096 (peptide)
chain: CARTRREAPRAGNASASA
B28: FS-2813 (peptide)
chain: CARSQRSEERAGNASASA
B29: FS-2835 (peptide)
chain: CARTRRPGEPAGNASASA
B30: FS-2090 (peptide)
chain: CARSRRLQQRAGNASASA
B31: FS-3237 (peptide)
chain: CARSRRSEERAGNASASA
B32: FS-3112 (peptide)
chain: CARTRRYYLSAGNASASA
B33: FS-2665 (peptide)
chain: CARFRRQDVRAGNASASA
B34: HC927 (peptide)
chain: CAAETTVRLRAGNASASA
B35: FS-2899 (peptide)
chain: CARCVRICSKAGNASASA
B36: HC2489 (peptide)
chain: CASYPCSAHLAGNASASA
B37: HC1200 (peptide)
chain: CATFALWRVSAGNASASA
B38: HC2005 (peptide)
chain: CAVLCCSMSYAGNASASA
B39: FS-2369 (peptide)
chain: CARRFRSVPRAGNASASA
B40: FS-2818 (peptide)
chain: CARSRRQDVRAGNASASA
B41: FS-2926 (peptide)
chain: CARFRKAYKPAGNASASA
B42: FS-2141 (peptide)
chain: CARFYRYMGRAGNASASA
B43: FS-2667 (peptide)
chain: CARFRRSVPRAGNASASA
B44: FS-1702 (peptide)
chain: CARFRRAANRAGNASASA
B45: EK4 (peptide)
chain: CATFHKAEYRAGNASASA
B46: FS-3094 (peptide)
chain: CARSRRRSGRAGNASASA
B47: FS-1878 (peptide)
chain: CADFVRSITPAGNASASA
B48: FS-1890 (peptide)
chain: CARERRSEEPAGNASASA
B49: FS-1854 (peptide)
chain: CARFRRSETPAGNASASA

Biological target: furin, P09958
Sequence (P09958 whole entry): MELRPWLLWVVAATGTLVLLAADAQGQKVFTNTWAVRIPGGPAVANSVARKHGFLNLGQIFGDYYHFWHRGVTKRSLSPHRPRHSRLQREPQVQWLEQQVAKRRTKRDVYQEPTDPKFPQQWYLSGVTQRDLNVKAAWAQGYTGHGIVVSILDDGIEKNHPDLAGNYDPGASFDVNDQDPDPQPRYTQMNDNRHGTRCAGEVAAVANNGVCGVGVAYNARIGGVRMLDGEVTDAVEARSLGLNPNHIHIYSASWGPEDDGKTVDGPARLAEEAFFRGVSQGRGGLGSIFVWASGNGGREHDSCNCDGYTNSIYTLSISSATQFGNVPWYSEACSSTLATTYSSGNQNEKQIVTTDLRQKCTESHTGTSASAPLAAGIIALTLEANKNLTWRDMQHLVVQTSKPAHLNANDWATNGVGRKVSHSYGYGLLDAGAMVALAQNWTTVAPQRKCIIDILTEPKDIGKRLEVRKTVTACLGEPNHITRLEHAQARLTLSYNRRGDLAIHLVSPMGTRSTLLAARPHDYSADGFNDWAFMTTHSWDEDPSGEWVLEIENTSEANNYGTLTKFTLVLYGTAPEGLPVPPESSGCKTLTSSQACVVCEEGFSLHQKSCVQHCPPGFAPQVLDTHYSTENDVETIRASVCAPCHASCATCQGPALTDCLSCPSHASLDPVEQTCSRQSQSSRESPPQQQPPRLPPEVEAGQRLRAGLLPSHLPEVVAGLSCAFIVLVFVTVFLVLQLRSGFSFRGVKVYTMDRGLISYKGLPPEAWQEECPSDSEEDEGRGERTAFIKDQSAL
Experiment: furin cleavage Z-score vs untreated control; higher = more cleavage, active = 3.5 or more, inactive = 1 or less, 8 variable residues between constant flanks
Method in brief: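 Sequencing of released DNA, tagged with adapters by PCR, gave read counts used as abundance. That DNA was freed when purified furin cut N-terminally bead-bound 8-mer peptides fused to a cDNA oligonucleotide, in 0.01 ml reactions at 1:10 enzyme:substrate in 50 mM HEPES pH 7.5 with CaCl2 and NaCl, lasting 7.5, 15 or 30 min. The cleavage Z-score was the lowess-adjusted log count versus furin-free reactions, scaled by median absolute deviation.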

Sequence	furin cleavage Z-score (7.5 min)	furin cleavage Z-score (15 min)	furin cleavage Z-score (30 min)
B1	-0.691 (inactive)	-1.05 (inactive)	-0.313 (inactive)
B2	-0.645 (inactive)	-0.00567 (inactive)	-0.322 (inactive)
B3	9.71 (active)	11.6 (active)	9.65 (active)
B4	6.08 (active)	8.2 (active)	8.94 (active)
B5	-0.325 (inactive)	0.955 (inactive)	0.00762 (inactive)
B6	-1.71 (inactive)	0.374 (inactive)	-0.248 (inactive)
B7	12 (active)	13.4 (active)	10.3 (active)
B8	-0.73 (inactive)	-0.95 (inactive)	1.04
B9	8.17 (active)	11.8 (active)	9.74 (active)
B10	8.61 (active)	9.15 (active)	7.84 (active)
B11	-1.15 (inactive)	0.0405 (inactive)	-1.03 (inactive)
B12	-1.15 (inactive)	-0.626 (inactive)	0.927 (inactive)
B13	7.17 (active)	8.34 (active)	8.69 (active)
B14	-1.51 (inactive)	-1.58 (inactive)	-0.598 (inactive)
B15	-0.876 (inactive)	0.139 (inactive)	-1.14 (inactive)
B16	0.217 (inactive)	-0.103 (inactive)	0.349 (inactive)
B17	0.993 (inactive)	0.675 (inactive)	1.37
B18	-0.913 (inactive)	1.6	0.0245 (inactive)
B19	-0.934 (inactive)	-0.697 (inactive)	-0.629 (inactive)
B20	9.66 (active)	12.7 (active)	9.59 (active)
B21	7.77 (active)	7.84 (active)	6.56 (active)
B22	-0.254 (inactive)	1.24	-0.00218 (inactive)
B23	1.8	0.851 (inactive)	0.876 (inactive)
B24	0.864 (inactive)	-0.982 (inactive)	-0.549 (inactive)
B25	-0.929 (inactive)	-0.792 (inactive)	0.279 (inactive)

Sequence	furin cleavage Z-score (7.5 min)	furin cleavage Z-score (15 min)	furin cleavage Z-score (30 min)
B26	2.37	3.82 (active)	4.23 (active)
B27	11.6 (active)	11.4 (active)	9.47 (active)
B28	-1.38 (inactive)	-0.785 (inactive)	0.605 (inactive)
B29	-0.179 (inactive)	0.383 (inactive)	0.174 (inactive)
B30	-1.41 (inactive)	-1.28 (inactive)	-0.156 (inactive)
B31	6.2 (active)	7.41 (active)	5.66 (active)
B32	-0.7 (inactive)	2.33	1.85
B33	3.01	3.49	4.11 (active)
B34	0.749 (inactive)	-0.382 (inactive)	0.0108 (inactive)
B35	1.54	-0.229 (inactive)	-0.326 (inactive)
B36	0.414 (inactive)	-1.17 (inactive)	1.74
B37	-1.06 (inactive)	-0.9 (inactive)	-0.368 (inactive)
B38	0.0781 (inactive)	1.47	0.67 (inactive)
B39	-0.464 (inactive)	0.0993 (inactive)	0.454 (inactive)
B40	1.35	3.52 (active)	2.66
B41	0.349 (inactive)	-0.617 (inactive)	-0.661 (inactive)
B42	0.0635 (inactive)	0.964 (inactive)	-0.333 (inactive)
B43	8.62 (active)	7.98 (active)	7.02 (active)
B44	7.75 (active)	10.5 (active)	7.34 (active)
B45	-1.71 (inactive)	-2.3 (inactive)	-0.599 (inactive)
B46	1.03	0.486 (inactive)	1.5
B47	-0.721 (inactive)	-0.817 (inactive)	-2.11 (inactive)
B48	-0.884 (inactive)	3.45	0.678 (inactive)
B49	6.5 (active)	5.93 (active)	5.18 (active)
